{"source": "PubChem BioAssay (NCATS)", "key": {"[1]": {"molecular_target": "Cytochrome P450 3A4 (Homo sapiens) (UniProt P08684)", "sequence (P08684 whole entry, looked up, canonical isoform)": "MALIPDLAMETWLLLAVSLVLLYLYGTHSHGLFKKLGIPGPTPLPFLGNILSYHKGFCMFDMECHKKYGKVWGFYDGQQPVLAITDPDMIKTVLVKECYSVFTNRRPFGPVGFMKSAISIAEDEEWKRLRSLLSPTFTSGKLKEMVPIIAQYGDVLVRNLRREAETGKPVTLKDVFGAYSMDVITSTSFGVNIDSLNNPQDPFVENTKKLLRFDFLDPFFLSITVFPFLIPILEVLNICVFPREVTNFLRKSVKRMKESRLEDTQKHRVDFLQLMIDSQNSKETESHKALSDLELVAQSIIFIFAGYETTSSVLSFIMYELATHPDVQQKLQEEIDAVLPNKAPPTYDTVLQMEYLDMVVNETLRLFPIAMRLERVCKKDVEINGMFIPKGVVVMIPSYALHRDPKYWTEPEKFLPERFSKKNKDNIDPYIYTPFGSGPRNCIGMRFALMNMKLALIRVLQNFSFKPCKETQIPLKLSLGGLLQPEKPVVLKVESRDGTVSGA", "experiment": "qHTS for inhibitors of CYP3A4 against the NCATS DSHEA and TCM libraries (AID 1919971);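 note: inhibition lowers luminescence from luciferin made by CYP3A4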", "outline": "(§1)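 Each CYP isoform and its pro-luciferin substrate, at isoform-specific final concentrations, were preincubated 15 min at RT with substances. NADPH regeneration solution (1x) started a 30-45 min reaction, and P450-Glo luminescence was read.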"}, "[2]": {"molecular_target": "Cytochrome P450 2D6 (Homo sapiens) (UniProt P10635)", "sequence (P10635 whole entry, looked up)": "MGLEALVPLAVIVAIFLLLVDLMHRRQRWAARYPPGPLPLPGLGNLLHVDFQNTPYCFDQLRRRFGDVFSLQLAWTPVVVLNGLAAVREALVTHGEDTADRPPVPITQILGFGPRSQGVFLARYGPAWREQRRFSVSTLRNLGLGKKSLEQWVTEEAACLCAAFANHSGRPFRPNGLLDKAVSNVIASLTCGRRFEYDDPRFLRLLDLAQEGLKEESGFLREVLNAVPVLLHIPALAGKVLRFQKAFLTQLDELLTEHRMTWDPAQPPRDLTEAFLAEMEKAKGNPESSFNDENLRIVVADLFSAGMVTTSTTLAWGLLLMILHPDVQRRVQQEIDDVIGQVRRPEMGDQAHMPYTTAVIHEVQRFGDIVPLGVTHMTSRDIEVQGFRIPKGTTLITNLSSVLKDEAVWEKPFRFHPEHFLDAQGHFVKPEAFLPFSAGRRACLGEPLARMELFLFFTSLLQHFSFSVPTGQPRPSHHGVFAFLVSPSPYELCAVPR", "experiment": "qHTS for inhibitors of CYP2D6 against the NCATS DSHEA and TCM libraries (AID 1919972)", "outline": "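CYP2D6 enzyme with pro-luciferin substrate in manufacturer buffer (typically 100 mM KPO4), preincubated 15 min RT with substances (most at 19.5 nM upward); NADPH regeneration system (1x) started 30–45 min RT reaction; P450-Glo luminescence read after 30 min; quinidine as intraplate control.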"}, "[3]": {"experiment": "KB-3-1 P-gp reporter qHTS against the NCATS DSHEA and TCM libraries (AID 1919975)", "outline": "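Parental KB-3-1 human cervical adenocarcinoma cells (500 cells/well, DMEM + 10% FBS) were treated with substances for ~72 h at 37C; viability was read by CellTiter-Glo luminescence.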"}, "[4]": {"experiment": "qHTS Counterscreen for compound interference against the NCATS DSHEA and TCM libraries (AID 1919978)", "settings": "firefly luciferase detection reagent interference, luminescence", "outline": "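D-luciferin (1 uM final) or 100 mM potassium phosphate buffer alone was preincubated 15 min at RT with compounds (19.5 nM to 39.8 uM final). Luciferin detection reagent was then added and luminescence read after 30 min at RT.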"}, "[5]": {"experiment": "Dual reporter qHTS for agonist of Pregnane X Receptor (hPXR) against the NCATS DSHEA and TCM libraries: Fluorescence readout (AID 1920058)", "outline": "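Viability readout (CellTiter-Fluor, 405/540 nm, 1 h) from agonist-mode PXR dual reporter in hPXR-Luc HepG2 cells. Substances ~24 h, 37 °C, 5% CO2; rifampicin reference, tetraoctyl ammonium bromide cytotoxic control.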"}, "[6]": {"molecular_target": "Nuclear receptor subfamily 1 group I member 2 (Homo sapiens) (UniProt O75469)", "sequence (O75469 whole entry, looked up)": "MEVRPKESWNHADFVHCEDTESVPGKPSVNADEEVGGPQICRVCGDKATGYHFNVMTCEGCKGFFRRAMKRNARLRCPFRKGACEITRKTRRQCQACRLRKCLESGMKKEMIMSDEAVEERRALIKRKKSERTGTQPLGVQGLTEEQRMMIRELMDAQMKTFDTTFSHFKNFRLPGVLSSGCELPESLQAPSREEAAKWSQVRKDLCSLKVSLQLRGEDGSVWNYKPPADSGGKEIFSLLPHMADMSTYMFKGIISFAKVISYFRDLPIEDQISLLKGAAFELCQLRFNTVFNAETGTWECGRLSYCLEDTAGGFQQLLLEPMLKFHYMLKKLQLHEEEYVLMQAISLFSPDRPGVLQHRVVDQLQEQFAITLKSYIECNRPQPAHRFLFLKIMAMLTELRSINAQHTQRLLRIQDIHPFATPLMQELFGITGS", "experiment": "Dual reporter qHTS for agonist of Pregnane X Receptor (hPXR) against the NCATS DSHEA and TCM libraries: Luminescence readout (AID 1920059)", "outline": "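hPXR-LucHepG2 cells in phenol red-free DMEM with 5% charcoal-stripped FBS, 2000 cells/well, attached 5 h, then exposed 24 h at 37C to compounds; rifampicin as positive agonist control (2.8 nM–92 uM). Luciferase luminescence read.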"}, "[7]": {"molecular_target": "Nuclear receptor subfamily 1 group I member 2 (Homo sapiens) (UniProt O75469)", "experiment": "Dual reporter qHTS for antagonist of Pregnane X Receptor (hPXR) against the NCATS DSHEA and TCM libraries: Luminescence Readout (AID 1920060)", "outline": "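hPXR-Luc HepG2 cells exposed 24 h at 37 C to compounds with 2 uM rifampicin in antagonist mode; luciferase luminescence measured by ONE-Glo, with CellTiter-Fluor viability read beforehand.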"}, "[8]": {"molecular_target": "Cytochrome P450 2C9 (Homo sapiens) (UniProt P11712)", "sequence (P11712 whole entry, looked up)": "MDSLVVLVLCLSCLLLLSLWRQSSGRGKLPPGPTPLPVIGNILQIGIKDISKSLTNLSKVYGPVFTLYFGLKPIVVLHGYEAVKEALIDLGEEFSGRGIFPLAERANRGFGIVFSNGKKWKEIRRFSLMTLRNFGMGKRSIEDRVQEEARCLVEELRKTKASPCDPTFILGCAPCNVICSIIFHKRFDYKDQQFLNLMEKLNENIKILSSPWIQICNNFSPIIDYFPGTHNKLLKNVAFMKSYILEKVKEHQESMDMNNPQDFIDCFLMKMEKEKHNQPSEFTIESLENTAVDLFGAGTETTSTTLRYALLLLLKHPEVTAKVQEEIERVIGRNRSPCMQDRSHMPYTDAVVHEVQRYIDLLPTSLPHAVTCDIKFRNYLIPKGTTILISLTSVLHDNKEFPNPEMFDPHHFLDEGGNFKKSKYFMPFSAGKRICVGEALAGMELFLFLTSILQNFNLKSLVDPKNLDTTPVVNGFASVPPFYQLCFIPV", "experiment": "qHTS for inhibitors of CYP2C9 against the NCATS DSHEA and TCM libraries (AID 1919973)", "outline": "as §1"}, "[9]": {"molecular_target": "Cytochrome P450 2C19 (Homo sapiens) (UniProt P33261)", "sequence (P33261 whole entry, looked up)": "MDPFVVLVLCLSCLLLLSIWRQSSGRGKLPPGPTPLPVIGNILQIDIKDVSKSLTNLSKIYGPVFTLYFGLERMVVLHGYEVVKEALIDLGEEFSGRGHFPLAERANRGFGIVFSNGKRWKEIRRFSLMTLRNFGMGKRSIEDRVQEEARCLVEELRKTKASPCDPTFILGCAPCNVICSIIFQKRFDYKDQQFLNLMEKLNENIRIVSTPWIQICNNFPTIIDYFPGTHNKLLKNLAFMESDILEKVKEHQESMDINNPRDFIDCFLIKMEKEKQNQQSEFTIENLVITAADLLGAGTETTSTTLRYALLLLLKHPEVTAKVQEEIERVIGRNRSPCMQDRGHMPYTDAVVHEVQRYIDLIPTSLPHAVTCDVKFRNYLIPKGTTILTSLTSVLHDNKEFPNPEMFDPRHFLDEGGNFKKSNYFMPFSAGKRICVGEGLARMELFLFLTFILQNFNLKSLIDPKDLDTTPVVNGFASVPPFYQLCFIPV", "experiment": "qHTS for inhibitors of CYP2C19 against the NCATS DSHEA and TCM libraries (AID 1919974)", "outline": "as §1"}, "[10]": {"molecular_target": "Cytochrome P450 1A2 (Homo sapiens) (UniProt P05177)", "sequence (P05177 whole entry, looked up)": "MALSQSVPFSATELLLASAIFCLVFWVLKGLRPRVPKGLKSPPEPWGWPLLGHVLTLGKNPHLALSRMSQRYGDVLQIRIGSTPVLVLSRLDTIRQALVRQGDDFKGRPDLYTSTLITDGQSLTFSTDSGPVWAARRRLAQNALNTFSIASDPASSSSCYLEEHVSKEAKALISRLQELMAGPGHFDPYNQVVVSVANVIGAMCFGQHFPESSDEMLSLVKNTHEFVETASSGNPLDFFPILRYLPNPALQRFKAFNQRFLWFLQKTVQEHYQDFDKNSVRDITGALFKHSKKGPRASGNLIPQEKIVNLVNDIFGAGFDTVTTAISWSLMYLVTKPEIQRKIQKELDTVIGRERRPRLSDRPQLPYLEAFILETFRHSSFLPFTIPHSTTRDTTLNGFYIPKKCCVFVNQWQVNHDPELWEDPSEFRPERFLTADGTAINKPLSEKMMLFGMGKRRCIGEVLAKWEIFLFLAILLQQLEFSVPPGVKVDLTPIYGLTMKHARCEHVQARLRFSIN", "experiment": "qHTS for inhibitors of CYPIA2 against the NCATS DSHEA and TCM libraries (AID 1919976)", "outline": "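Reaction started with 1x NADPH regeneration solution and run 30-45 min, room temperature, protected from light, after compounds sat 15 min with CYP1A2 and pro-luciferin substrate. P450-Glo detection gave luminescence; furafylline served as control.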"}}, "note": "Results filed as inconclusive are left out. A call without a number means that no potency is given here. Active and inactive are the calls of the source. Calls come from the whole dose curve; as a rule, active = well fitted curve in the direction sought with a large enough effect; inconclusive = small, poorly fitted or top-dose-only effect, or another doubt; inactive = no such curve, though single readings can be large; an effect the other way counts as inactive or inconclusive. Throughout, for potency: potency is the fitted concentration of half-maximal effect.", "data": [{"smiles": "CC(C)(CO)[C@@H](O)C(=O)NCCC(=O)O", "values": [{"measurement": "outcome", "setting": "[1]", "value": "inactive"}, {"measurement": "outcome", "setting": "[2]", "value": "inactive"}, {"measurement": "outcome", "setting": "[3]", "value": "inactive"}, {"measurement": "max response", "setting": "[4]", "value": "-1.56% (inactive)"}, {"measurement": "Potency", "setting": "[5]", "value": "inactive"}, {"measurement": "Potency", "setting": "[6]", "value": "11.2 µM (active)"}, {"measurement": "outcome", "setting": "[7]", "value": "inactive"}]}, {"smiles": "Cc1cc2nc3c(=O)[nH]c(=O)nc-3n(CC(O)C(O)C(O)CO)c2cc1C", "note": "(stereo unspecified)", "values": [{"measurement": "outcome", "setting": "[1]", "value": "inactive"}, {"measurement": "Potency", "setting": "[8]", "value": "inactive"}, {"measurement": "outcome", "setting": "[3]", "value": "inactive"}, {"measurement": "max response", "setting": "[4]", "value": "1.01% (inactive)"}, {"measurement": "Potency", "setting": "[5]", "value": "28.2 µM (active)"}, {"measurement": "Potency", "setting": "[6]", "value": "inactive"}, {"measurement": "outcome", "setting": "[7]", "value": "inactive"}]}, {"smiles": "OC[C@H]1O[C@@H](OCCc2ccc(O)cc2)[C@H](O)[C@@H](O)[C@H]1O", "values": [{"measurement": "outcome", "setting": "[1]", "value": "inactive"}, {"measurement": "outcome", "setting": "[2]", "value": "inactive"}, {"measurement": "Potency", "setting": "[8]", "value": "inactive"}, {"measurement": "Potency", "setting": "[9]", "value": "inactive"}, {"measurement": "outcome", "setting": "[3]", "value": "inactive"}, {"measurement": "outcome", "setting": "[10]", "value": "inactive"}, {"measurement": "max response", "setting": "[4]", "value": "1.11% (inactive)"}, {"measurement": "Potency", "setting": "[5]", "value": "inactive"}, {"measurement": "Potency", "setting": "[6]", "value": "inactive"}, {"measurement": "outcome", "setting": "[7]", "value": "inactive"}]}, {"smiles": "O=c1cc(-c2ccc(O)c(O)c2)oc2cc(O)cc(O)c12", "values": [{"measurement": "outcome", "setting": "[2]", "value": "inactive"}, {"measurement": "Potency", "setting": "[8]", "value": "11.2 µM (active)"}, {"measurement": "Potency", "setting": "[9]", "value": "7.94 µM (active)"}, {"measurement": "outcome", "setting": "[3]", "value": "inactive"}, {"measurement": "max response", "setting": "[4]", "value": "-0.391% (inactive)"}, {"measurement": "Potency", "setting": "[5]", "value": "inactive"}, {"measurement": "outcome", "setting": "[7]", "value": "inactive"}]}]}
